# PPARg SRC-3 ag: promotes SRC-3 coactivator recruitment by human PPARgamma | P37231 | biochemical PPARgamma/SRC-3 coactivator recruitment assay | activation, % at 8 µM | 0.26% of 200,000 active | AID 731; in the data active means activation above about 23%;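 further: 0% = DMSO and 100% = reference agonist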
# Target sequence (P37231 whole entry, looked up): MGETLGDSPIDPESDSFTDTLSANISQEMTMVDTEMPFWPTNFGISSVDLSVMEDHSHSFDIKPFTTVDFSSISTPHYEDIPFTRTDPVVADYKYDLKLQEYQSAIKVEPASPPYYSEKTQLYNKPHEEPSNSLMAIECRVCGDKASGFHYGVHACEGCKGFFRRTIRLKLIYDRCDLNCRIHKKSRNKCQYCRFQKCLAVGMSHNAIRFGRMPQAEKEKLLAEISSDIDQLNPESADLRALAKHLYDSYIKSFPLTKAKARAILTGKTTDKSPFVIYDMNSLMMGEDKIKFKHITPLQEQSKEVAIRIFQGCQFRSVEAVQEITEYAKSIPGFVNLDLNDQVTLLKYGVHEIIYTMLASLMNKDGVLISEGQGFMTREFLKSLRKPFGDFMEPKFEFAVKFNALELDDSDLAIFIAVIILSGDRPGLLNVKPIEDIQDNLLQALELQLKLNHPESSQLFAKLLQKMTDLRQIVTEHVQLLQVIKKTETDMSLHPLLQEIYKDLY
# PPARg SRC2 recr: PPARgamma-driven SRC-2 recruitment agonism. P37231. PPARgamma LBD-SRC-2 recruitment, biochemical. activation, % at 8 µM. 0.34% of 200,000 active;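 further: 0% = vehicle and 100% = reference agonist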
# PPARg SRC-1 ag: agonists of human PPARgamma SRC-1 coactivator recruitment; AID 631; P37231; 0.41% of 200,000 active; activation, % at 8 µM; PPARgamma-SRC-1 coactivator recruitment biochemical assay; in the data active means activation above about 19%;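 further: 0% = DMSO and 100% = reference agonist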
# SRC3 TRFRET art: TR-FRET artefact, counter-screen to PPARgamma/SRC-3 agonist assay; PPARgamma/SRC-3 format; stronger effect = higher value; TR-FRET ratio at 8 µM; 0.39% of 99,000 active; in the data active means TR-FRET ratio above about 2000
# TR-FRET SRC-2 ct: TR-FRET artefact, counter-screen to PPARgamma/SRC-2 agonist assay | stronger effect = higher value | TR-FRET ratio at 8 µM | 0.4% of 200,000 active | AID 1049; in the data active means TR-FRET ratio above about 2000
# SRC1 TRFRET art: counter-screen for PPARgamma SRC-1 recruitment agonists: TR-FRET artefact; TR-FRET detection artefact counter-screen, emission ratio; stronger effect = higher value; TR-FRET ratio at 8 µM; 0.34% of 99,000 active; AID 1051; in the data active means TR-FRET ratio above about 2300
# PPARg SRC2 conf: human PPARgamma SRC-2 recruitment agonism, confirmation; activation, % at 8 µM; 52% of 790 active; biochemical SRC-2 recruitment by PPARgamma; shares compounds with PPARg SRC-3 ag;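 further: 0% = vehicle alone and 100% = reference agonist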
# PPARg SRC1 conf: confirmation of agonists of SRC-1 recruitment by human PPARgamma; shares compounds with PPARg SRC-3 ag; 43% of 790 active; PPARgamma–SRC-1 coactivator recruitment biochemical assay; AID 1300; activation, % at 8 µM; in the data active means activation above about 20%;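 further: 0% = vehicle wells and 100% = reference agonist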
# PPARg SRC3 conf: confirmation of agonists of SRC-3 recruitment by human PPARgamma. shares compounds with PPARg SRC-3 ag. biochemical PPARgamma-SRC-3 coactivator recruitment, agonist mode. activation, % at 8 µM. 29% of 790 active. AID 1301; in the data active means activation above about 24%;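 further: 0% = vehicle wells and 100% = reference agonist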
# Active calls of the source: *; nt = no result shown. Shown are actives, neighbours in structure and some others; about 0.84% of the full set was active somewhere. Unless noted, no stated cut-off is given here; in the data, active means activation above about 22%; inactive means the rest.
SMILES,PPARg SRC-3 ag,PPARg SRC2 recr,PPARg SRC-1 ag,SRC3 TRFRET art,TR-FRET SRC-2 ct,SRC1 TRFRET art,PPARg SRC2 conf,PPARg SRC1 conf,PPARg SRC3 conf
O=C(O)CSc1c2c(nc3cc(C(=O)N4CCOCC4)ccc13)CCCC2,7,8,0,nt,1592,nt,nt,nt,nt
S=c1nc[nH]c2c1[nH]c1ccccc12,48*,38*,29*,nt,2670*,nt,15,5,11
COc1cc2c(cc1OC)CN(c1ccc([N+](=O)[O-])cc1Cl)CC2,5,-2,10,1626,1438,1911,nt,nt,nt
Cc1c(O)c2c3c(cccc3c1O)C(=O)N(c1ccccc1)C2=O,14,22*,24*,2155*,2078*,2683*,26*,16,19
COc1ccc(C2C(C(=O)c3cccs3)=C(O)C(=O)N2c2nncs2)cc1 (stereo not drawn),26*,13,27*,nt,1901,nt,24*,19,14
CC(Nc1ccc(Br)cn1)c1cc(Cl)ccc1O (stereo not drawn),52*,37*,78*,nt,1617,nt,33*,51*,41*
Cc1cc(C(=O)OCC(=O)c2ccc3c(c2)OCCO3)c(C)o1,9,3,10,nt,1561,nt,nt,nt,nt
CCn1c(-c2nn(C)cc2Cl)n[nH]c1=S,-1,5,0,1469,1771,2020,nt,nt,nt
Cc1nc(CNS(=O)(=O)c2cc(F)ccc2F)cs1,7,15,4,nt,1511,nt,nt,nt,nt
C/C(=N/NC(=O)Cc1cccn1C)c1ccccc1,0,-2,-7,nt,1444,nt,nt,nt,nt
Cc1cccc(Cn2cc(SCC(=O)Nc3nccs3)c3ccccc32)c1,5,5,2,nt,1694,nt,nt,nt,nt
O=C(Nc1cccnc1)c1sc2cccc(F)c2c1Cl,3,5,7,1729,1497,1937,nt,nt,nt
O=[N+]([O-])c1ccc(O)c(-c2nc(-c3ccccc3)c(-c3cccs3)[nH]2)c1,22,14,-1,nt,1532,nt,nt,nt,nt
Cc1nc2ncccn2c1-c1csc(Nc2ccc(N(C)C)cc2)n1,11,24*,16,1862,1937,2311,15,9,7
CSc1cnn(-c2ccccc2)c(=O)c1SC,152*,121*,106*,nt,3988*,nt,99*,68*,68*
COc1cccc(NC(=S)NNC(=O)CCn2cc([N+](=O)[O-])cn2)c1,0,12,5,1550,1563,1900,nt,nt,nt
CN(C)c1ccc(/C=C/c2ccc3c4ccccc4ccc3[n+]2-c2ccccc2)cc1,28*,49*,47*,2137*,2446*,2287,30*,20*,23
O=C(Cc1sc(-c2ccccc2Cl)nc1-c1ccccc1)Nc1ccc(F)cc1,13,15,29*,nt,2292*,nt,18,7,7
Cc1cc(C2C(C#N)=C(N)Oc3n[nH]c(C)c32)c(C)s1 (stereo not drawn),6,4,-2,nt,1518,nt,nt,nt,nt
Clc1ccc(-c2nnc3sc(-c4ccc(Br)o4)nn23)c(Cl)c1,21,23*,6,nt,1760,nt,15,10,10
CC(C)c1ccc(-c2nnn(Cc3nc4ccccc4s3)n2)cc1,-2,7,11,nt,1820,nt,nt,nt,nt
CCC(C)NS(=O)(=O)c1ccc(OCC(=O)NCc2cccnc2)cc1 (stereo not drawn),2,8,6,nt,1304,nt,nt,nt,nt
CCn1c(=S)ccc2ccc(OC)cc21,40*,39*,21*,nt,2084*,nt,9,4,6
O=C(Nc1ccc(-c2nc3ccc(NC(=O)c4cccs4)cc3[nH]2)cc1)c1cccs1,12,27*,21*,nt,1552,nt,11,1,5
Cc1ccc(NCCNc2ccc(C)cc2)cc1,7,-5,-2,nt,1533,nt,nt,nt,nt
COc1ccc(OC)c(C2C(C(=O)c3cc4ccccc4o3)=C(O)C(=O)N2c2cc(C)on2)c1 (stereo not drawn),15,22*,19*,nt,2296*,nt,28*,21*,17
